Measurements published in PubChem BioAssay.
Values without a mark were called inactive. The rule behind the calls is not given here.

These compounds were tested against Pantothenate synthetase (Mycobacterium tuberculosis (strain ATCC 25618 / H37Rv)) (UniProt P9WIL5) (assay: Coupled enzyme confirmation of inhibitors against recombinant Mtb PanC (AID 375;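 note: 0% = full reaction with vehicle and 100% = no enzyme background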)). Details: coupled enzyme assay; at 10 µM, hits give high values.
Sequence of Pantothenate synthetase (Mycobacterium tuberculosis (strain ATCC 25618 / H37Rv)) (P9WIL5 whole entry, looked up): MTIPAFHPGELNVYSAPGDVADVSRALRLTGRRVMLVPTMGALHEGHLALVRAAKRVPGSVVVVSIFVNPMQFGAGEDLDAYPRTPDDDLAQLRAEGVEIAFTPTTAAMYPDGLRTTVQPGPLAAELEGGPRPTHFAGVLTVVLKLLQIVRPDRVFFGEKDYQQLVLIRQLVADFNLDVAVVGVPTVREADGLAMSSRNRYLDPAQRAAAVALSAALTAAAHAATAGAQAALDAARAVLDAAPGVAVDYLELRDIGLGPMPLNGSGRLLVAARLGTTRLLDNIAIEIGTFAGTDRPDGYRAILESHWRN

Compound | inhibition
O=C(Nc1ccc2c(c1)OCO2)C(c1ccccc1)N1CCC2(CC1)OCCO2 (stereo not given) | 0%
CCOC(=O)C1(CC)NC(c2cccc(F)c2)C2C(=O)N(CC)C(=O)C21 (stereo not given) | 0%
Cc1ccc(C)c(N2CCN(C(=O)CCCn3c(=S)[nH]c4cc5c(cc4c3=O)OCO5)CC2)c1 | 0%
CC(=O)Nc1ccn(-c2ccccc2)n1 | 2%
CCC(=O)N[C@@H]1CC(C(C)(C)NC(=O)CC)CC=C1C (stereo not given in full) | 6%
C=CCc1cc(C(=O)N2CCCCC2)ccc1O | 0%
CNC(=O)CSc1nnc(-c2ccc(S(=O)(=O)N3CCCC3)cc2)n1-c1cccc(C)c1C | 0%
O=C(CSc1n[nH]c(=O)[nH]c1=O)c1ccccc1 | 0%
CC(Oc1ccccc1)C(=O)NC1CCN(Cc2ccccc2)CC1 (stereo not given) | 7%
COc1ccccc1-n1c(=O)[nH]c2c(C(N)=O)nc(CC(C)C)nc21 | 0%
Cc1cc(C)c(Cn2c(=O)n(CCCC(=O)NCc3ccco3)c(=O)c3ccccc32)c(C)c1 | 7%
O=C(c1cc2ccccc2oc1=O)N1CCSC1c1ccco1 (stereo not given) | 8%
Cc1c(NC(=O)c2ccc(Br)o2)c(=O)n(-c2ccccc2)n1C | 0%
COC(=O)c1sc(S(=O)(=O)N2CCN(c3ccccc3)CC2)c(C(=O)OC)c1C | 10%
COC(=O)Cn1c(CN2CCOCC2)nc2c1c(=O)n(C)c(=O)n2C | 0%
CC1(C)CC(=O)C(CC2=C(O)CC(C)(C)CC2=O)=C(O)C1 | 4%
CN1C(=O)C(CC(=O)N2CCN(C(c3ccccc3)c3ccccc3)CC2)N(C)C1=O (stereo not given) | 0%
Cc1ccc2[nH]c(=O)c(CN(CCCO)S(=O)(=O)c3c(C)ccc4nsnc34)cc2c1 | 6%
CCOc1ccc(NC(=O)C2CC(=O)N(CC)C(=Nc3ccc4c(c3)OCO4)S2)cc1 (stereo not given) | 3%
CCN1CCN(Cc2ccc(NC(=O)Nc3ccccc3)cc2)CC1 | 1%

Compound | inhibition
Cc1cc(C(=O)NCc2ccc(S(N)(=O)=O)cc2)cs1 | 16%
COCCCNC(=O)CC1Oc2ccccc2NC1=O (stereo not given) | 0%
Nc1nnnn1/N=C/c1ccccc1OCc1ccccc1 | 0%
CCCNC(=O)C1CCN(S(=O)(=O)c2ccc3nc4c(c(C(=O)O)c3c2)CCCCC4)CC1 | 0%
CCCc1cc(-n2ccnc2)n2c(nc3ccccc32)c1C#N | 0%
CC1=C(C(=O)OC2CCCCC2)C(c2ccc(C)o2)C2=C(CC(C)(C)CC2=O)N1 (stereo not given) | 0%
Cc1nc(SCC(=O)c2c[nH]c3ccccc23)n[nH]1 | 4%
CC(C)[N+]1(C)[C@@H]2CC[C@H]1CC(OC(=O)C(CO)c1ccccc1)C2 (stereo not given in full) | 0%
Cn1cc(NC(=O)c2cc(NC(=O)c3cc(NC=O)cn3C)cn2C)cc1C(=O)NCCC(=N)N | 10%
C/C(=C(\C#N)C(=O)NCCCN1CCOCC1)N(C)C | 0%
COc1ccc(C(=O)CSc2nc(C)cc(=O)[nH]2)cc1 | 0%
Cc1ccc(Cc2c(C)nc3c(C(=O)O)cnn3c2C)cc1 | 4%
CC1(C)CC(=O)C(C=Nc2ccc3c(c2)OCO3)=C(O)C1 | 7%
COc1ccc(OC(C)C(=O)N2CC(C)OC(C)C2)cc1 (stereo not given) | 10%
O=S(=O)(NCc1cn2ccsc2n1)c1ccc2c(c1)OCCO2 | 0%
CCCC(=O)Nc1nnc(Sc2ccc(N(C)C)cc2)s1 | 0%
CC(=O)Nc1nc2c(c3c1c(=O)oc1ccccc13)CC(C)CC2 (stereo not given) | 0%
OCCN1CCN(CCCN2c3ccccc3Sc3ccc(Cl)cc32)CC1 | 0%
COc1ccccc1CNC(=O)N[C@@H](Cc1ccccc1)C(=O)O | 6%
CCN1C(=O)Cc2cc(S(=O)(=O)N3CCOCC3)ccc21 | 9%
